Measurements taken from ChEMBL document CHEMBL3433997, “St. Jude Leishmania screening dataset” (2016).

What follows are molecules tested against Glucose transporter (Leishmania mexicana) (UniProt O61059) (assay: ST_JUDE_LEISH: Cytotoxicity at 2uM final concentration against transgenic Leishmania Mexicana promastigotes LmGT2 that are glucose transport deficient and complemented with the L. Mexicana glucose transporter 2. Activity is measured by DNA content using SYBR green in vitro).
Type: functional
`COc1ccc(Nc2nc(N/N=C/c3ccc(-c4ccc([N+](=O)[O-])cc4)o3)nc(Nc3ccccc3)n2)cc1` gave an inhibition of 9.94%. `Cc1[nH]c(C)c(-c2ccc(-c3ccc(OC(F)(F)F)cc3)cc2)c(=O)c1Cl` was tested, and the inhibition was -2.04%. `Cc1cccc2nc(-c3cccc(-c4cccc(NC(=O)C(C)CN(C)C)c4)c3)[nH]c12` (centres undefined) was tested, and the inhibition was 2.3%. `O=S(=O)(c1cccc(C(F)(F)F)c1)N1CCC(CO)(Cc2cccc(C(F)(F)F)c2)CC1` was tested, and the inhibition was 7.55%. In the case of `CC(C)(C)c1ccc(NC(=O)N[C@@H]2CCN(c3ccnc4ccccc34)C2)cc1`, the inhibition is reported as 0.79%. Molecule `CCCCCCCCNc1c2ccc(Cl)cc2nc2ccc(OC)cc12` has an inhibition of 5.8%. Work on `O=C(NC1CCCCC1)N(Cc1cccc(-c2ccc(CNC3CCCC3)cc2)c1)C1CCN(Cc2ccccc2)CC1` yielded an inhibition of 9.9%. `COc1cccc(-c2ccc3ccnc(N)c3c2)c1` was tested, and the inhibition was 2.03%. Molecule `COc1ccc2ncc(F)c([C@@H](O)CN3CCC(NCc4ccc5c(c4)NCCS5)CC3)c2n1` has an inhibition of -5.06%. Work on `Nc1c2c(nc3ccc(NC(=O)CCCCCCc4ccccc4)cc13)CCCC2` yielded an inhibition of -3.57%. With `CCOC(=O)N/N=C/[C@H](CCc1ccccc1)NC(=O)[C@H](CC(C)C)NC(=O)c1cc2cccc(OC)c2o1` the inhibition was 5.67%. `N=C(N)Nc1nc(-c2ccc(NCc3ccc(CNc4cccc(-c5csc(NC(=N)N)n5)c4)cc3)cc2)cs1` was tested, and the inhibition was 1.12%. `CCCC(=O)Nc1ccc(OCCCN(Cc2cccc(C(F)(F)F)c2)c2ccc(C#N)c(C(F)(F)F)c2)cc1` gave an inhibition of 1.64%. With `Cc1cc(-c2ccc(NC(=O)N3CCc4cc(Br)c(N5CCN(C)CC5)cc43)cc2)cc(C)n1` the inhibition was 10.1%.
